Reference: PubChem BioAssay (NCI)
The panel holds about 79,000 compounds, 15% with a hit somewhere; the sample as a whole holds those more often. Cut-off read from the data, not from the text of the source: active = growth inhibition above about 70%; inactive = the rest.

Experiments:
[1] = NCI Yeast Anticancer Drug Screen. Data for the rad50 strain (AID 155);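 note: 0% = growth of vehicle-only cultures of the same strain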; details: S. cerevisiae rad50 strain growth inhibition; at 50.0 µM; stronger effect = higher value
Outline: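 Genetically altered yeast (DNA repair pathway); compound treatment; growth inhibition vs vehicle ctrl.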

[2] = NCI Yeast Anticancer Drug Screen. Data for the mec2-1 strain (AID 157); details: S. cerevisiae mec2-1 strain, at 50.0 µM, stronger effect = higher value
Outline: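 mec2-1 yeast strain, carrying an alteration in DNA damage repair or cell cycle control, was exposed to compounds; growth inhibition was measured relative to vehicle-treated controls.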

[3] = NCI Yeast Anticancer Drug Screen. Data for the sgs1 mgt1 strain (AID 161);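 note: 0% = growth of cultures given vehicle only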; details: S. cerevisiae sgs1 mgt1 strain, at 50.0 µM, stronger effect = higher value
Outline: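 Compounds are added to genetically altered yeast, and growth is compared with cultures given vehicle alone to give percent inhibition.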

[4] = NCI Yeast Anticancer Drug Screen. Data for the cln2 rad14 strain (AID 165);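 note: 0% = growth equal to vehicle treated cultures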; details: S. cerevisiae cln2 rad14 strain, at 50.0 µM, stronger effect = higher value
Outline: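 Yeast carrying cln2 and rad14 alterations (cell cycle control and DNA damage repair) were exposed to compounds. Growth inhibition was measured against vehicle-treated controls.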

[5] = NCI Yeast Anticancer Drug Screen. Data for the bub3 strain (AID 167); details: S. cerevisiae bub3 mutant strain, at 50.0 µM, stronger effect = higher value
Outline: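 Yeast carrying a defined mutation is treated with each compound, and growth is compared with that of vehicle-exposed cells to give inhibition.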

[6] = NCI Yeast Anticancer Drug Screen. Data for the mlh1 rad18 strain (AID 175); details: S. cerevisiae mlh1 rad18 strain growth inhibition; at 50.0 µM; stronger effect = higher value
Outline: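 Growth inhibition of the yeast strain was measured after compound exposure and expressed relative to vehicle-treated controls. The strain carries defined defects in DNA damage repair.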

Measured: growth inhibition

CC(=O)OCC#Cc1ccccc1
inactive: [1] -10.9% | [2] -14.1% | [3] -0.2% | [4] -17.6% | [5] 19.4% | [6] -1.2%

Cc1ccc(N2C3=C(CC4=C2CC(C)(C)CC4=O)C(=O)CC(C)(C)C3)cc1
inactive: [1] -29.6% | [2] -25.1% | [3] -21.1% | [4] -15.9% | [5] -33.8% | [6] -24.9%

CC(O)COC1CCCCC1 (stereo unspecified)
inactive: [1] -2.75% | [2] -10.9% | [3] 3.85% | [4] -7.25% | [5] -3.95% | [6] -0.95%

CCOC(=O)COc1ccc(C)c2c1C(=O)CC2
inactive: [1] -11.2% | [2] -12.9% | [3] -13.2% | [4] -25.9% | [5] -19.1% | [6] -9.9%

Oc1cc(O)cc(/C=C/c2ccc(O)c(O)c2)c1
inactive: [1] 5.2% | [2] -2.35% | [3] 6% | [4] 5.95% | [5] 18.4% | [6] 18.6%

ClCCCOC1CCCCO1 (stereo unspecified)
inactive: [1] -20.1% | [2] -40.5% | [3] -21.1% | [4] 26.9% | [5] -7.6% | [6] 1.4%

COc1cc(OC)c(C(C)=O)c(C(C)=O)c1
inactive: [1] -15.8% | [2] -13.6% | [3] -13.6% | [4] -5.3% | [5] -10.6% | [6] -2.55%

CCC(C)CNCCO (stereo unspecified)
inactive: [1] 24.6% | [2] -7.1% | [3] 5.7% | [4] 0.35% | [5] -6.25% | [6] 11.3%

O=c1[nH]cnc2c1cnn2Cc1ccccc1
inactive: [1] 4.1% | [2] -4.85% | [3] 1.2% | [4] 2.1% | [5] 26.1% | [6] 1.95%

CCCCC(NC(=O)OCc1ccccc1)C(=O)NC(Cc1c[nH]c2ccccc12)C(=O)O (stereo unspecified)
inactive: [1] 37.6% | [2] 3.9% | [3] 14.7% | [4] 17.8% | [5] 0.4% | [6] 9.25%

COc1cccc2cc(C(C)=O)c(=O)oc12
inactive: [1] 8.65% | [2] -5.35% | [3] 1.6% | [4] 3% | [5] 9.05% | [6] 2.85%

O=S(=O)(CC(Br)c1ccccc1)c1ccccc1 (stereo unspecified)
inactive: [1] 44.7% | [2] 6.15% | [3] 5.05% | [4] -4.3% | [5] 60.5% | [6] 45%

O=C1CSC(/C(=C/c2ccccc2)c2nc3ccccc3[nH]2)=N1
inactive: [1] 6.65% | [2] -1.75% | [3] 0.15% | [4] 16.2% | [5] -1.6% | [6] -0.25%

NC(=O)Nc1ccc([N+](=O)[O-])cc1
inactive: [1] 4.65% | [2] -2.9% | [3] -2.6% | [4] -51.6% | [5] -11.9% | [6] 2.05%

CC(NC(=O)C(OC(=O)C(C)NC(=O)OC(C)(C)C)C(C)C)C(=O)OC(C(=O)O)C(C)C (stereo unspecified)
inactive: [1] -24.2% | [2] 10.3% | [3] -5.75% | [4] -1.1% | [5] 2.1% | [6] -7.15%

Cc1cc(C)nc(N)n1
inactive: [1] 0.25% | [2] 0.35% | [3] -1.85% | [4] -42.9% | [5] -1.9% | [6] 10.1%

O=C1C(CO)=C[C@H](O)[C@H]2O[C@@H]12
inactive: [1] -4.3% | [2] 0.3% | [3] -9.45% | [4] 7.85% | [5] 8.65% | [6] -29.4%

CC1(C)CCCC2(C)[C@@H]1CC[C@]13C[C@](C)(CC[C@@H]21)[C@@H]3CO (stereo partly specified)
inactive: [1] -17.8% | [2] -2.9% | [3] -22.6% | [4] -3.35% | [5] -32.1% | [6] -19.9%

CCNC(=S)NNC(=O)c1ccc(N=NN(C)C)cc1
inactive: [1] -5.15% | [2] 12.8% | [3] 10.3% | [4] -13.4% | [5] 14.8% | [6] 10.9%

CCN(CC)Cc1cc(Oc2ccc(O)c(CN(CC)CC)c2)ccc1O
inactive: [1] 11.1% | [2] 8.5% | [3] 3.65% | [4] -22.7% | [5] 11.6% | [6] -4.4%

CC1c2ccccc2Cn2cc3c(c21)C(=O)c1cccc(OP(=O)(O)OCc2ccccc2)c1C3=O (stereo unspecified)
inactive: [1] 2.2% | [2] 12.6% | [3] 13.1% | [4] 3.45% | [5] 5.1% | [6] 11.9%
